The sample as a whole holds a higher share of hits than the screen did.
Ba CapD inh = Bacillus anthracis CapD inhibitors, primary screen, biochemical, fluorescence intensity; CapD gamma-glutamyltranspeptidase (Bacillus anthracis Ames Ancestor); AID 492967, 2010; 140,000 compounds, 0.23% hits; z-score (concentration not given with the values); purified CapD enzyme, fluorescence intensity read-out; stronger effect = lower value; in the data active means z-score mostly below about -2.9, no sharp cut-off; inactive means mostly above about -1.9
An asterisk follows results filed as active.

SMILES	Ba CapD inh
Cc1ccc(C)n1-c1ccc(SCC(=O)O)cc1	-3.42
N#C/C(=C\c1cccc(Cl)c1)C(=O)C1CC1	0.495
CC1(C)OC(=O)C(=Cc2ccc3c(c2)OCO3)C(=O)O1	0.635
O=C(c1cccc(NC(=O)N2CCSc3ncccc32)c1)N1CCC2(CC1)OCCO2	-0.2
COC(CN(C)C(=O)c1ccc2c(c1)NC(=O)c1ccccc1S2)OC	-6.03*
Cc1ccc(S(=O)(=O)c2nc(NC3CCS(=O)(=O)C3)sc2Cl)cc1 (stereo unspecified)	0.27
Cc1cc2c(n1-c1ccc(C(=O)N3CCN(c4ccccc4)CC3)cc1)CCCCC2	-0.89
CCOC(=O)C1=C(C)N=c2s/c(=C\c3ccc(OC(C)=O)c(OC)c3)c(=O)n2C1c1ccccc1OC(C)C (stereo unspecified)	0.035
COc1cc(C(=O)NN2S(=O)(=O)c3ccccc3S2(=O)=O)cc(OC)c1OC	-0.55
CC1(C)CC(=O)/C(=N/Nc2ccccc2)CO1	-4.01*
O=C(c1nnsc1S(=O)(=O)c1ccc(Cl)cc1)N1CCCCC1	-0.08
Cc1ccc(CSc2nc3c(c(Sc4ccccc4)n2)CCCC3)cc1	-0.495
CC(=O)Oc1ccc(-n2c(C)cc(/C=C3\C(=O)NC(=S)N(c4ccc(C)cc4)C3=O)c2C)cc1	-0.56
COC(=O)CN1C(=S)N(C)C(=O)/C1=C/c1ccco1	-4.13*
CCCc1cc2c(=O)c(-c3ccc4c(c3)OCCO4)c(C(F)(F)F)oc2c(C=[N+](C)C)c1O	-1.51
CCOC(=O)Cn1c(=O)oc2cc(S(=O)(=O)NCc3ccccc3)ccc21	-0.88
CCOC(=O)/C(C#N)=C/Nc1cc(C)no1	-4.16*
O=C(CSc1ccc(Br)cc1)c1ccc(Cl)s1	0.865
O=C(O)c1cc2ccc(O)cc2oc1=O	90.1
O=C(Nc1ccccc1C(=O)NN1S(=O)(=O)c2ccccc2S1(=O)=O)c1ccccc1Cl	0.09

Screening results from PubChem.
